The source made the active and inactive calls.
How the values were obtained:
[1] = small molecules captured by biotinylated probe aFSTL3 – biochemical, small-molecule microarray, fluorescence 635/667, stem cell growth factor project, primary screen (AID 1064); details: higher = more signal;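 note: measures binding of the biotinylated anti-FSTL3 antibody to printed compounds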
[2] = binders from COS7 lysate, DM2A8 probe, primary screen, torsin A project, cell lysate, small-molecule microarray, fluorescence 635/667 (AID 1065); details: higher = more signal, COS7 lysate expressing mutant human TOR1A
[3] = small molecules captured by biotinylated probe aFGF2 – biochemical, small-molecule microarray, fluorescence 635/667, stem cell growth factor project, primary screen (AID 1067); details: higher = more signal;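 note: measures binding of biotinylated aFGF2 protein to printed compounds on slides; z-score merges feature fluorescence and signal-to-noise across triplicate slides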
[4] = small molecules captured by biotinylated probe aFGF10 – biochemical, small-molecule microarray, fluorescence 635/667, stem cell growth factor project, primary screen (AID 1071); details: higher = more signal;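 note: score merges 667 nm spot intensity and signal to noise from triplicate slides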
[5] = molecular target: Neurogenic locus notch homolog protein 2 (Homo sapiens) (UniProt Q04721); assay: small molecules binding Notch2 protein – biochemical, small-molecule microarray, 635 nm fluorescence, stem cell growth factors, primary screen (AID 1073); details: higher = more signal
[6] = molecular target: Pro-neuregulin-1, membrane-bound isoform (Homo sapiens) (UniProt Q02297); assay: small molecules binding neuregulin-1 protein – biochemical, small-molecule microarray, fluorescence 635/667, psychiatric disease protein project, primary screen (AID 1075); details: NRG1 binding, 635 nm fluorescence, higher = more signal;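 note: score combines 667 nm spot fluorescence with signal to noise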
[7] = tested on: Neuregulin-1 EGF-like domain; assay: small molecules binding NRG1 EGF domain – biochemical, small-molecule microarray, 635 nm fluorescence, primary screen (AID 1081); details: higher = more signal;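 note: binding of the protein to compounds printed on small-molecule microarray slides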
[8] = FRG1 expression reporter modulators in myotubes – cell-based, C2C12 myotubes, firefly/Renilla luciferase, luminescence, FRG1 inhibition for FSHD, primary screen (AID 1084); details: FRG1 promoter luciferase, higher = more signal, called active from +8 up or from −8 down
[9] = small molecules captured by biotinylated probe aFST – biochemical, small-molecule microarray, fluorescence 635/667, stem cell growth factor project, primary screen (AID 1086); details: higher = more signal;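 note: score merges 667 nm fluorescence with signal-to-noise of each printed compound spot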
[10] = binders of probe aHhip on microarray, primary screen, stem cell growth factor project, biochemical, small-molecule microarray, fluorescence 635/667 (AID 1087); details: higher = more signal;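 note: score merges spot fluorescence at 667nm with spot signal to noise ratio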
[11] = tested on: PRMT1 (protein arginine N-methyltransferase 1); assay: small molecules binding arginine methyltransferase PRMT1 – biochemical, small-molecule microarray, 635 nm fluorescence, primary screen (AID 1088); details: higher = more signal;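 note: binding of Prmt1 protein to compounds spotted on small-molecule microarray slides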
[12] = growth effects on S. cerevisiae YJM789 – YJM789 clinical isolate, OD600, 24 h, basal, primary screen (AID 1089); details: higher = more signal, called active from +8 up or from −8 down;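 note: growth of clinical yeast isolate S. cerevisiae YJM 789 seeded 1000 cells per well; test concentration not given here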
[13] = S. pombe growth modifiers, basal conditions – strain 972, OD600, 24 h, no modulator, primary screen (AID 1090);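 note: basal condition with compound alone and no growth modifier present; test concentration not given here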; details: S. pombe 972 growth, higher = more signal, called active from +8 up or from −8 down
[14] = budding yeast growth modifiers under rapamycin – strain BY4716, OD600, 96 h, primary screen (AID 1091); note: test concentration not given here; details: S. cerevisiae BY4716 + rapamycin, higher = more signal, called active from +8 up or from −8 down
[15] = molecular target: Torsin-1A-interacting protein 2 (Homo sapiens) (UniProt Q8NFQ8); assay: small molecules binding lysate-expressed LULL1 – cell lysate, human LULL1 lysate, 635/667 nm fluorescence, primary screen (AID 1092); details: small-molecule microarray, hLULL1 lysate binding, 635 nm fluorescence; higher = more signal;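 note: probe is lysate of COS7 cells overexpressing human LULL1; score merges per-feature 667 nm fluorescence with signal-to-noise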
[16] = optical density change of DRC41 E. coli – strain DRC41, OD650, 24 h, E. coli filamentation project, primary screen (AID 1093);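 note: MC1000 strain lacking acrAB efflux and sulA so SOS filamentation is blocked; test concentration not given here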; details: E. coli DRC41 growth, higher = more signal, called active from +8 up or from −8 down
[17] = probe aLefty2 binding to arrayed compounds – biochemical, biotinylated probe, 635/667 nm fluorescence, primary screen (AID 1094); details: small-molecule microarray, higher = more signal;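 note: score merges spot fluorescence near 667 nm with spot signal-to-noise ratio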
[18] = tested on: Noggin (protein binding on small-molecule microarray); assay: small molecules binding Noggin protein – biochemical, 635/667 nm fluorescence, primary screen (AID 1095); details: 635 nm fluorescence, higher = more signal;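 note: score merges 667 nm feature fluorescence with signal to noise over triplicate slides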
[19] = molecular target: Neurogenic locus notch homolog protein 3 (Homo sapiens) (UniProt Q9UM47); assay: small molecules binding NOTCH3 protein – biochemical, 635/667 nm fluorescence, primary screen (AID 1096); details: small-molecule microarray, 635 nm fluorescence, higher = more signal
[20] = probe aEGFR binding to arrayed compounds – biochemical, biotinylated probe, 635/667 nm fluorescence, primary screen (AID 1097); details: small-molecule microarray, higher = more signal;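 note: probe is a biotinylated anti-EGFR antibody binding compounds printed on slides; score combines fluorescence near 667 nm and signal to noise of each spot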

Neurogenic locus notch homolog protein 2 (Homo sapiens), sequence (Q04721 whole entry, looked up, canonical isoform): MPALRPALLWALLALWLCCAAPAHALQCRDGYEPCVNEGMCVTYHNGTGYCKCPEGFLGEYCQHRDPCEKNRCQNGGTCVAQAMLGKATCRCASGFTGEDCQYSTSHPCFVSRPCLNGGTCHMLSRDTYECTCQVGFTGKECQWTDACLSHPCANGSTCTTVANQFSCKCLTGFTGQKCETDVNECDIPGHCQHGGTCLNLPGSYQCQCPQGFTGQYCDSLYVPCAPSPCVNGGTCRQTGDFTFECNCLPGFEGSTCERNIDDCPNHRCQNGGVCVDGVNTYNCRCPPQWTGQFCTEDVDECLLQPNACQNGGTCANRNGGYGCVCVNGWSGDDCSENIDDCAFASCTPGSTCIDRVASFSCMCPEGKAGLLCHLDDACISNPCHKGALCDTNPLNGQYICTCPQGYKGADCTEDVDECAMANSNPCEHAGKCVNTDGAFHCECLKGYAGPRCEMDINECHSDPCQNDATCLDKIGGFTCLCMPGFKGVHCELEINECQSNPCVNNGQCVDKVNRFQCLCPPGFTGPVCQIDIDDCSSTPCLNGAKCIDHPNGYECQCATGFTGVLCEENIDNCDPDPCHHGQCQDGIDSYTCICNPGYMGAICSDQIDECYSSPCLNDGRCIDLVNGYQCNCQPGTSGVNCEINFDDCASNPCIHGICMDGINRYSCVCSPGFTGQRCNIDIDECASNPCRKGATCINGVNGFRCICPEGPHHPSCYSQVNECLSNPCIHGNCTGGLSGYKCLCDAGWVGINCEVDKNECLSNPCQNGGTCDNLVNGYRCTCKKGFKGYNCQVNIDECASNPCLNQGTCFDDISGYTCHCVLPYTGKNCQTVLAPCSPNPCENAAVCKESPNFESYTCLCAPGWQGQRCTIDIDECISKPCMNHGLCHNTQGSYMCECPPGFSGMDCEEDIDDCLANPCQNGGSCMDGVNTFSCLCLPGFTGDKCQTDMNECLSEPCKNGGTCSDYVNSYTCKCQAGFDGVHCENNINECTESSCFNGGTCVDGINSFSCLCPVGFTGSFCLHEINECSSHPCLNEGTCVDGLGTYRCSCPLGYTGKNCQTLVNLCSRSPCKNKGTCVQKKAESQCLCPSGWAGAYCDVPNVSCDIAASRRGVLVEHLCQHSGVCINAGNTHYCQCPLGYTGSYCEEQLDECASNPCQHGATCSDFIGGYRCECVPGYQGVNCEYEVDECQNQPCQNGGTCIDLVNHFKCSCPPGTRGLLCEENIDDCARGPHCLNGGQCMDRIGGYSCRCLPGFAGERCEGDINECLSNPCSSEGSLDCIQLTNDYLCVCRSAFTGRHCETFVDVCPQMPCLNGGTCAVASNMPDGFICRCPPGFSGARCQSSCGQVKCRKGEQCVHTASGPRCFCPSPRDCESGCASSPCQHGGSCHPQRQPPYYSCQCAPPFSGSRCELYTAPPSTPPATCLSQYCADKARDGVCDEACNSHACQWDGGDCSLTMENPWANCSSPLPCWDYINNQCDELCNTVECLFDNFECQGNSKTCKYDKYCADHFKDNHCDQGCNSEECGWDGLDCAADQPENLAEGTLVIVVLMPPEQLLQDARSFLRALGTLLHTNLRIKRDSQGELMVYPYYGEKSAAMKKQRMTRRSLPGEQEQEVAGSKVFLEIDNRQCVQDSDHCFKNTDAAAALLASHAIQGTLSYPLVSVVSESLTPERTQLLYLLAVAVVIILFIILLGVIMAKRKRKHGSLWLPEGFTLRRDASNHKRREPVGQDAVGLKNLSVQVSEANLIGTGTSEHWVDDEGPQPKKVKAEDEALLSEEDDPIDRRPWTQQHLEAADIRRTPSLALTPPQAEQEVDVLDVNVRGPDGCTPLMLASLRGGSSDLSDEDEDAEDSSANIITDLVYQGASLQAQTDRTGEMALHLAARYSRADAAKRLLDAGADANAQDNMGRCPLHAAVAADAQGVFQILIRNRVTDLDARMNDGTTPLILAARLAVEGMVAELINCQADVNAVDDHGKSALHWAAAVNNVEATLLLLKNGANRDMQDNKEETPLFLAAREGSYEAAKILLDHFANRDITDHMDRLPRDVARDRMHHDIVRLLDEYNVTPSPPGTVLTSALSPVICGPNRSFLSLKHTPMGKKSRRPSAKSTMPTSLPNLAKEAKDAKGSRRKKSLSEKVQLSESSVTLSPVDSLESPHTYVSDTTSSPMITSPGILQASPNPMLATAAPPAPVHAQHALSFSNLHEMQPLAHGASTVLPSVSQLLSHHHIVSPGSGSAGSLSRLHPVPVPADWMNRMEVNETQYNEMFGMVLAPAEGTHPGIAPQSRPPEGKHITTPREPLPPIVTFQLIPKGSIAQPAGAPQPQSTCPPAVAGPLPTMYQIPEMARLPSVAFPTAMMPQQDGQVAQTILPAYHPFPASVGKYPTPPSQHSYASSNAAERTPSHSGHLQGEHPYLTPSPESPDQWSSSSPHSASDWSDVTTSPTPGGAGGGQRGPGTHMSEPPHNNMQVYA
Pro-neuregulin-1, membrane-bound isoform (Homo sapiens), sequence (Q02297 whole entry, looked up, the tested form may be a part, canonical isoform): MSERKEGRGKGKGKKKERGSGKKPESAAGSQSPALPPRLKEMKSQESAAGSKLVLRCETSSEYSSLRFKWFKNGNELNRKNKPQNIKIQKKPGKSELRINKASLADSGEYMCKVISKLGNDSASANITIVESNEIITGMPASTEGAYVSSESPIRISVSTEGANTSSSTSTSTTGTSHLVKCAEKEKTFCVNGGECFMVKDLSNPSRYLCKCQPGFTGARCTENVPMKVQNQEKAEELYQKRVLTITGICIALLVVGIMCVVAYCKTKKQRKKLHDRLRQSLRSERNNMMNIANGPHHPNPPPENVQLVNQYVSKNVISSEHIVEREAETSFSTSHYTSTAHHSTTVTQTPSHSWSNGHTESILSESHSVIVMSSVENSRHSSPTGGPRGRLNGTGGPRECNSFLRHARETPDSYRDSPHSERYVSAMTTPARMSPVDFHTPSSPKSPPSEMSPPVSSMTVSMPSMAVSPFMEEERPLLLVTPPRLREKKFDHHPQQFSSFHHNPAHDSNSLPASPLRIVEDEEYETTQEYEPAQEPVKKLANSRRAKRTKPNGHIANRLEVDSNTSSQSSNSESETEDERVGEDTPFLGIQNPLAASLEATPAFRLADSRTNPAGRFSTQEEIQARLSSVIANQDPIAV
Torsin-1A-interacting protein 2 (Homo sapiens), sequence (Q8NFQ8 whole entry, looked up): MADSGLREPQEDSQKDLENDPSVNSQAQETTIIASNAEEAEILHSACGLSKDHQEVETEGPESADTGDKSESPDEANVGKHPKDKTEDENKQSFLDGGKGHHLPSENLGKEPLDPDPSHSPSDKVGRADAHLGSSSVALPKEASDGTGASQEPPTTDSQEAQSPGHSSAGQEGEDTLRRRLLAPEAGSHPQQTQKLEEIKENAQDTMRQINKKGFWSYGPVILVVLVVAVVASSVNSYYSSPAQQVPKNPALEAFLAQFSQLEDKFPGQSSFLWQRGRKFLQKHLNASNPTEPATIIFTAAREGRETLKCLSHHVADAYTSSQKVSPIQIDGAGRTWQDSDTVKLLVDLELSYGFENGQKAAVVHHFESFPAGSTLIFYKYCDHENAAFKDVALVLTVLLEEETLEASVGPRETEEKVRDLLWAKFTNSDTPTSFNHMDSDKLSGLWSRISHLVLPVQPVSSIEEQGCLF

Row | SMILES | composite z-score [1] | composite z-score [2] | composite z-score [3] | composite z-score [4] | composite z-score [5] | composite z-score [6] | composite z-score [7] | z-score [8] | composite z-score [9] | composite z-score [10] | composite z-score [11] | z-score [12] | z-score [13] | z-score [14] | composite z-score [15] | z-score [16] | composite z-score [17] | composite z-score [18] | composite z-score [19] | composite z-score [20]
1 | COCCOC(=O)N1C(=O)[C@@]2(c3cc(C#CC4=CCCCC4)ccc31)[C@H](C(=O)N1CCN(c3ncccn3)CC1)[C@H]1C(=O)O[C@H](c3ccccc3)[C@H](c3ccccc3)N1[C@@H]2c1ccc(OCCO)cc1 | 0.121 | 0.181 | 0.0533 | 0.723 | 1.42 | -0.289 | 1.17 | 0.384 (inactive) | 0.824 | 0.109 | 1.55 | 1.48 (inactive) | 0.442 (inactive) | 3.23 (inactive) | 2.02 | 0.0301 (inactive) | 0.415 | 0.554 | 1.14 | 0.145
2 | O=C1C2C=CC(C(O)c3ccccn3)N(Nc3ccccc3F)C2C(=O)N1c1ccccc1 (stereo not given) | -0.22 | 0.135 | -0.047 | 0.4 | 0.417 | 0.301 | 1.02 | 1.9 (inactive) | 0.19 | -0.0945 | 0.0392 | 0.839 (inactive) | 0.0161 (inactive) | -0.207 (inactive) | 1 | -0.717 (inactive) | -0.0561 | 0.0291 | -0.584 | -0.0581
3 | O=C1O[C@H](c2ccccc2)[C@H](c2ccccc2)N2[C@H]1[C@@H](C(=O)NC[C@H](O)c1ccccc1)[C@]1(C(=O)Nc3ccc(C#CC4(O)CCCCCC4)cc31)[C@H]2c1ccccc1OCCO | -0.267 | 0.444 | -0.136 | 0.566 | 0.967 | 0.911 | 1.12 | -0.369 (inactive) | 0.0026 | -0.0645 | 1.54 | 2.05 (inactive) | 1.27 (inactive) | 5.14 (inactive) | 2.84 | 0.0483 (inactive) | -0.119 | 1.08 | 0.644 | -0.182
4 | C=CCN1Cc2ccccc2C[C@]2(N=C(c3ccc(OCCCO)cc3)O[C@@H]2c2ccccc2)C1=O | 0.211 | 0.363 | -0.0883 | -0.147 | 0.977 | 0.414 | 1.35 | -3.57 (inactive) | 0.607 | 0.0722 | 1.56 | -6.17 (inactive) | -9.52 (active) | 0.272 (inactive) | 3.27 | 1.49 (inactive) | 0.129 | 0.824 | 1.07 | -0.0455
5 | O=C1OCCC=C[C@H]2OC34C=CCN(c5ccc6ccccc6c5)C(=O)[C@H]3N(CCCCCCO)C(=O)[C@@H]4C12 (stereo not given in full) | 0.366 | 0.79 | -0.143 | -0.367 | -0.834 | 2.03 | 0.193 | 1.66 (inactive) | -0.514 | -0.546 | 0.864 | 0.494 (inactive) | -1.55 (inactive) | 0.22 (inactive) | 0.911 | 0.67 (inactive) | -0.087 | -1.63 | -0.228 | -0.178
